HEK293 tox = Cytotoxic Profiling in HEK 293 Cell Line of Diverse Libraries Using Quantitative High-Throughput Screening; HEK 293 viability, ATP luminescence (CellTiter-Glo), 48-72 h; Potency, µM (series often up to 115 µM), most hits filed as inhibitors; 6.6% of 94,000 active; AID 1345083, 2018; also: nearly all actives have a fitted effect of over 60% in size
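Luminescence from cellular ATP, measured with CellTiter-Glo, indicates HEK 293 viability. Cells plated at 250 cells/well are treated with compound for 48 or 72 hr at 37 degree Celsius before reagent addition.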
NPR1 antag = Natriuretic polypeptide receptor (hNpr1) antagonism - Primary qHTS. HEK293 hNpr1 GloSensor cGMP, ANP-stimulated luminescence. Potency, µM (titrated, usually from 46.3 µM), hits mostly inhibitors. 1.6% of 76,000 active. AID 1347048, 2019; calls by dose curve; also: nearly all actives have a fitted effect of over 60% in size
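HEK293 cells stably expressing human Npr1 and cGMP GloSensor pGS-40F, loaded 2 h with 2% GloSensor reagent, given compound 30 min at room temperature. Luminescence read before and 20 min after 0.1 nM hNppA.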
3T3 cytotox = Cytotoxic Profiling in NIH 3T3 Cell Line of Diverse Libraries Using Quantitative High-Throughput Screening; AID 1345082, 2018; 4.3% of 94,000 active; Potency, µM (top dose mostly 96.7 µM), actives largely listed as inhibitors; NIH 3T3 viability, CellTiter-Glo ATP luminescence, 48-72 h; also: nearly all actives have a fitted effect of over 55% in size
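Viability of NIH 3T3 cells after 48 or 72 hr compound treatment at 37 °C was assessed by CellTiter-Glo, with luminescence imaged following a 10 min room-temperature step.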
Luciferase inh = Firefly luciferase inhibition profiling of diverse chemical library using quantitative high-throughput screening; Luciferin 4-monooxygenase (Photinus pyralis), P08659; purified P. pyralis luciferase, luminescence, biochemical; Potency, µM (series often up to 115 µM), most hits filed as inhibitors; 2.5% of 76,000 active; AID 1347043, 2019; also: nearly all actives have a fitted effect of over 65% in size
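Luminescence read by CCD imaging after purified firefly luciferase (10nM final) was added to substrate buffer holding 10uM D-luciferin and 10uM ATP, pH 7.5, pre-dosed with compound.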
Numbers stand for hits. Most compounds without a hit are left out; they make up all but 11% or so of the library. Unless noted, calls follow the shape of the dose curve; as a rule, active = well fitted curve in the direction sought with a large enough effect; inconclusive = small, poorly fitted or top-dose-only effect, or another doubt; inactive = no such curve, though single readings can be large; an effect the other way counts as inactive or inconclusive.

For CCOc1ccc(C(=O)NC2CCCN(c3cc(-c4ccc(F)cc4)[nH]n3)C2)cc1OCC (stereo not given) the results were HEK293 tox 28.2µM, NPR1 antag inactive, 3T3 cytotox 31.6µM and Luciferase inh inactive.
Screening O=C(C1CCOCC1)N1CC(Oc2cccc(-c3nc(-c4ccccc4)no3)c2)C1 returned HEK293 tox inconclusive, NPR1 antag inactive, 3T3 cytotox inconclusive and Luciferase inh 18µM.
Screening O=C(Cc1cccc(C(F)(F)F)c1)N1CCCc2ncc(C(=O)N3CCCC[C@@H]3c3ccccc3)cc21 returned HEK293 tox 79µM, NPR1 antag inconclusive, 3T3 cytotox inconclusive and Luciferase inh inactive.
For O=C(NCc1ccc(F)cc1)c1nc(-c2cccc(C(F)(F)F)c2)c2cnccn12 the results were HEK293 tox inconclusive, NPR1 antag inactive, 3T3 cytotox inactive and Luciferase inh inactive.
For COc1cccc(Nc2cccc(CN3CCC(C)(NC(C)=O)C3)c2)c1 (stereo not given) the results were HEK293 tox inconclusive, NPR1 antag inactive, 3T3 cytotox inconclusive and Luciferase inh 50µM.
COc1ccc(CNC(=O)[C@@H]2CCC[C@@H](NC(=O)c3ccc(C#N)cc3)CN(C)C(=O)C2)cc1 was read as HEK293 tox inactive, NPR1 antag inactive, 3T3 cytotox inactive and Luciferase inh inactive.
For CSc1ccc(-c2cccc(C(=O)NCC(=O)N3CCN(c4ncccn4)CC3)c2)cc1 the results were HEK293 tox 22µM and 3T3 cytotox inconclusive.
COc1cccc(-c2cnc3[nH]cc(CC(N)=O)c3c2)c1 was read as HEK293 tox inactive, NPR1 antag inactive, 3T3 cytotox 71µM and Luciferase inh 89µM.
Screening CN1CCCN(C(=O)C2CCCC2)c2ccccc21 returned HEK293 tox 89µM, NPR1 antag inactive, 3T3 cytotox inconclusive and Luciferase inh inactive.
O=C(Cc1cccc(Cl)c1)N1CCN(c2nccc(Nc3ccccc3F)n2)CC1 was read as HEK293 tox 28µM and 3T3 cytotox inconclusive.
`CCN(CC)CCNC(=O)c1c(OCCOC)cc(=O)n2c1CCOCC2` gave HEK293 tox inactive, NPR1 antag inactive, 3T3 cytotox inactive and Luciferase inh inactive.
For Cc1cccc(CN2CCN(Cc3nc(-c4cccs4)oc3C)CC2CCO)n1 (stereo not given) the results were HEK293 tox inactive, NPR1 antag inactive, 3T3 cytotox inactive and Luciferase inh inactive.
Cc1nn(-c2ccc(C(C)(C)C)cc2)c(C)c1[C@@H]1C=C[C@@H](NC(=O)NCc2ccccc2)C1 was read as HEK293 tox 28µM, NPR1 antag 18µM, 3T3 cytotox inconclusive and Luciferase inh inconclusive.
CC(C)C[C@@H]1N[C@H](C(=O)NCCN(C)C)Cc2cn(Cc3ccncc3)c3cccc1c23 was read as HEK293 tox 40µM, NPR1 antag inactive, 3T3 cytotox 28µM and Luciferase inh inactive.
`Cn1c(CNC(=O)C2(C)CCCCC(=O)N2)nc2ccccc21` (stereo not given) gave HEK293 tox 44.7µM, NPR1 antag inactive, 3T3 cytotox 39.8µM and Luciferase inh inactive.
For CN(C)CCOCC1(C)COc2ccc(C(=O)Nc3ccc4[nH]ccc4c3)cc2N1 (stereo not given) the results were HEK293 tox inconclusive, NPR1 antag inactive, 3T3 cytotox inconclusive and Luciferase inh 50µM.
Screening Cc1nn(C)c(C)c1S(=O)(=O)N1CCCC(Cn2c(C3CC3)nc3cccnc32)C1 (stereo not given) returned HEK293 tox inactive, NPR1 antag inactive, 3T3 cytotox inconclusive and Luciferase inh inactive.
For O=C(c1ccncc1)N1CCC(n2cc(-c3nc(-c4ccccc4)no3)nn2)CC1 the results were HEK293 tox inconclusive, NPR1 antag inactive, 3T3 cytotox 32µM and Luciferase inh inconclusive.
For COc1ccc(/C=C/c2ccc3c(c2)C(=O)N2CC[C@H](NC(=O)c4cnccn4)[C@H]2C(=O)N3)cc1 the results were HEK293 tox inactive, NPR1 antag inactive, 3T3 cytotox inactive and Luciferase inh 7.9µM.
`CCc1cccc2c(C(CC(=O)NCc3ccco3)c3ccc(OC)c(OC)c3)c[nH]c12` (stereo not given) gave HEK293 tox inconclusive, NPR1 antag inactive, 3T3 cytotox inconclusive and Luciferase inh inactive.

Screening data (PubChem BioAssay)
